In PubChem BioAssay AID2551 (National Center for Advancing Translational Sciences (NCATS), 2010):
The whole screen tested about 310,000 compounds, of which about 17,000 (5.5%) were called active. Entries that show only a call come without a potency. Another 11% or so got no clear call; they are omitted. For the sample, actives were picked, then their nearest neighbours and some compounds at random. A number with no mark means an inactive call. Calls follow the shape of the dose curve; as a rule, active = well fitted inhibition curve with a large enough effect; inconclusive = small, poorly fitted or top-dose-only effect, or effect the other way; inactive = no such curve, though single readings can be large or run the other way.

molecular target: Nuclear receptor ROR-gamma (Mus musculus) (UniProt P51450); assay: qHTS for inhibitors of ROR gamma transcriptional activity; settings: Drosophila S2 Gal4-RORgamma UAS-luciferase reporter, 20 h; series mostly up to 53.6 µM; also: nearly all actives have a fitted effect of over 60% in size
Sequence (P51450 whole entry, looked up, the tested form may be a part): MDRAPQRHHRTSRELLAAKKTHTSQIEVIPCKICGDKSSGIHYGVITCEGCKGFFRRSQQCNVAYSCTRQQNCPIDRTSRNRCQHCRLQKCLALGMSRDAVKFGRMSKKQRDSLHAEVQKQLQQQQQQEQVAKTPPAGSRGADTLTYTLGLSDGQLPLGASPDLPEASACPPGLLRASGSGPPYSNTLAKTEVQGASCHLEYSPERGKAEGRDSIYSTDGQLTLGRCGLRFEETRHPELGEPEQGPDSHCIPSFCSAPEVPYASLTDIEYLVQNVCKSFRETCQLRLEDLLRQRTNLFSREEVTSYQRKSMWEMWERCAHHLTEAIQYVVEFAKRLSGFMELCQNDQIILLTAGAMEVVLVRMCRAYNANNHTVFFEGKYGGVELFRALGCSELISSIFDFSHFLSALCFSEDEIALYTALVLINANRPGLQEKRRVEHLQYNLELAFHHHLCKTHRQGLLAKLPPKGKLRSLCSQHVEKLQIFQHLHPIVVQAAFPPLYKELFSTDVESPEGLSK
Outline: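 Drosophila S2 cells stably expressing Gal4-DBD/mouse RORγ fusion under metallothionein promoter plus UAS-luciferase; compound 1 h, then 700 uM CuSO4 induction for 20 h at ambient temperature; inhibition read as reduced luminescence.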
Potency is read from the fitted curve at half-maximal effect.

| SMILES | Potency | activity change, negative = inhibition |
| --- | --- | --- |
| O=C(COc1ccc([N+](=O)[O-])cc1)Nc1cccc(C(=O)Nc2ccccc2C(=O)O)c1 | inactive | – |
| Nc1nonc1-n1nnc(C(=O)N/N=C/C2CCCCC2)c1-c1ccccc1 | inactive | – |
| CCn1ccnc1CNC(=O)CC1C(=O)NCCN1Cc1ccc(F)cc1Cl (stereo unspecified) | inactive | – |
| Cc1cc(/C=N/Nc2ccc([N+](=O)[O-])cn2)c(C)n1-c1cccc(C(=O)O)c1 | inactive | – |
| O=C(CO/N=C/c1ccccc1OC(F)F)NC1CCCC1 | inactive | – |
| Cc1c(C(=O)NC(C)C2CC3CCC2C3)cccc1[N+](=O)[O-] (stereo unspecified) | inactive | – |
| CCCn1c(C(Cc2ccccc2)NC(=O)COC)nc2ccccc21 (stereo unspecified) | inactive | – |
| c1csc(-c2nc(-c3ccncc3)no2)c1 | inactive | – |
| CCOC(=O)C1CCCN(S(=O)(=O)c2ccc3c(c2)C(C)(C)C(=O)N3C)C1 (stereo unspecified) | inactive | – |
| CSCCC(NS(=O)(=O)c1ccccc1F)C(=O)N1CC=C(c2ccccc2)CC1 (stereo unspecified) | inactive | – |
| CCn1c(-c2ccoc2C)n[nH]c1=S | 11.2 µM (active) | – |
| CNC(=O)N1c2ccccc2C=Cc2ccccc21 | inactive | – |
| COc1ccc(N(Cc2ccc(N(C)C)cc2)C(=O)c2ccc(S(C)(=O)=O)cc2)cc1 | inactive | – |
| Cc1ccc(N2CCN(C(=O)c3cccs3)CC2)c(C)c1 | inactive | – |
| COc1cc(NC(=O)C2CC(c3ccccc3O)=NO2)c(OC)cc1Cl (stereo unspecified) | inactive | – |
| CCCSc1nc2sc3c(c2c(=O)n1-c1ccc(OC)cc1)CCN(C)C3 | inactive | – |
| COc1ccccc1NC(=O)CCN1CCN(c2ccc(Cl)cc2)CC1 | inactive | – |
| O=[N+]([O-])c1cc(Cl)cc(/C=N/NC(=S)Nc2cc(S(=O)(=O)N3CCOCC3)ccc2Cl)c1O | inactive | – |
| Cc1c(NC(=O)Nc2cccc([N+](=O)[O-])c2)c(=O)n(-c2ccccc2)n1C | inactive | – |
| CC(=O)c1cc(CN2CCC(n3nccc3NC(=O)c3ccccc3Cl)CC2)cs1 | inactive | – |
| Cc1cc(C)nc(S/C=C/C(=O)c2ccccc2)n1 | 6.31 µM (active) | – |
| COC(=O)c1cccc(C(=O)N2CCC(CCC(=O)NCc3ccc(F)cc3)CC2)c1 | inactive | – |
| Cc1cccc(C)c1NC(=O)CS(=O)CC(=O)N1CCN(c2ccccc2)CC1 (stereo unspecified) | inactive | – |
| CCOC(=O)c1c(C)[nH]c2c1-c1ccccc1C(=O)C2=O | 3.55 µM (active) | – |

| SMILES | Potency | activity change, negative = inhibition |
| --- | --- | --- |
| O=C(O)/C=C/c1cn(-c2ccccc2)nc1-c1cccs1 | inactive | – |
| N#CCC(=O)N/N=C/c1cn(Cc2ccc3ccccc3c2)c2ccccc12 | 12.6 µM (active) | – |
| COc1ccc(C(C(=O)NC(C)(C)C)N(Cc2ccc(F)cc2)C(=O)CCC(=O)Nc2cc(C)on2)cc1 (stereo unspecified) | inactive | – |
| Clc1nc(NC2CCCC2)nc(N2CCOCC2)n1 | inactive | – |
| CCOC(=O)C1CCCN(CCSc2ccc(C)cc2)C1 (stereo unspecified) | inactive | – |
| COc1cc(C(=O)NCc2nnc(SCC(=O)c3ccc(Cl)cc3)o2)cc(OC)c1OC | inactive | – |
| COc1ccc(-c2nc(N)ncc2-c2ccc(Cl)cc2)c(O)c1 | inactive | – |
| CCN(CC)C(=O)N(CC)Cc1ccccc1 | inactive | – |
| CNC(=O)[C@]1(C(F)(F)F)C[C@H](CCc2ccccc2)CCCO1 | inactive | – |
| Cc1cccc(C(=O)NC(=S)N(C)C2CCCCC2)c1 | 1.78 µM (active) | – |
| C=CCC(Nc1ccccc1)c1cccc(OC)c1OC (stereo unspecified) | inactive | – |
| Cc1ccc(C(=O)N2CC(=O)Nc3ccc(F)cc3C2c2ccc(F)cc2)cc1 (stereo unspecified) | inactive | – |
| CCOC(=O)C/C(C)=N\Nc1ccc([N+](=O)[O-])cc1[N+](=O)[O-] | inactive | – |
| COCC1CCN(C(=O)CCc2nnc(C3(c4ccc(Cl)cc4)CCC3)o2)C1 (stereo unspecified) | inactive | – |
| O=C(NC1CCCC1)C1CCN(C(=O)Nc2cccc(Cl)c2)CC1 | inactive | – |
| COc1ccc(C(=O)Nc2ccccc2C(=O)N/N=C/c2ccc(O)c(OC)c2)cc1 | 0.199 µM (active) | – |
| CCC1(CC)Cc2ccccc2-c2nc(CCl)[nH]c(=O)c21 | 11.2 µM (active) | – |
| Cc1cc(F)ccc1N1CCC(N2CCN(C)C(CCO)C2)CC1 (stereo unspecified) | inactive | – |
| CCC1=Nc2cc(C(=O)NCCCN3CCOCC3)ccc2Sc2ccc(Br)cc21 | inactive | – |
| COc1ccc(Cn2c(O)c(/C=C3/C=CC=N3)c(=O)[nH]c2=O)cc1 | inactive | – |
| CC/C(=N\NC(=O)c1ccccc1Cl)c1ccc(Br)s1 | 11.2 µM (active) | – |
| CCCCC(O)(CCCC)C(=O)NN(C(=O)CCl)c1ccccc1 | 12.6 µM (active) | – |
| CC/C(O)=C1\C(=O)CC(C)(C)CC1=NCCc1nc2ccccc2[nH]1 | inactive | – |
| COc1ccc(C(=O)NC(=S)N2CCNC(=O)C2CC(=O)OC(C)C)cc1 (stereo unspecified) | 4.47 µM (active) | – |

| SMILES | Potency | activity change, negative = inhibition |
| --- | --- | --- |
| CCCCN1C(=O)C(C)=C(C)C1OCCc1ccc(OC)c(OC)c1 (stereo unspecified) | inactive | – |
| CCOC(=O)C1CN(S(=O)(=O)c2ccc(OC)cc2)c2cc(Cl)ccc2O1 (stereo unspecified) | inactive | – |
| O=C(O)COc1ccc(/C=N/O)cc1Br | inactive | – |
| O=C(CN1C(=O)c2cccnc2Oc2ccc(Cl)cc21)Nc1ccc(F)cc1 | inactive | – |
| O=C(Nc1cn(-c2ccccc2)nc1-c1ccccc1)c1ccccc1 | inactive | – |
| COC(=O)c1cn(C(=O)c2ccc(Cl)cc2)c2ccccc12 | inactive | – |
| CCCCCCC(=O)N(O)C1CC(=O)N(c2ccccc2)C1=O (stereo unspecified) | 2.82 µM (active) | – |
| COc1ccc(/C=C/C(=O)NC(=S)NN2CCCCC2c2cccnc2)cc1 (stereo unspecified) | 7.08 µM (active) | – |
| COc1ccc(N(CC(=O)Nc2ccc(F)c(F)c2)S(=O)(=O)c2c(C)[nH]c(=O)[nH]c2=O)cc1 | inactive | – |
| CC(/C=N/NC(=O)c1ccncc1)=C\c1ccco1 | inactive | – |
| CCC(C)[C@H](NC(=O)N1CCn2c1nc1ccccc12)C(=O)NCc1ccc(OC)cc1 (stereo partly specified) | inactive | – |
| CC1=C(C(=O)OC(C)(C)C)C(c2ccc(Br)cc2)NC(=O)N1CCCC(=O)O (stereo unspecified) | inactive | – |
| COC(=O)c1ccc(NC(=O)c2cc(Cl)ccc2OC)cc1 | inactive | – |
| CC(C)CC(CCc1ccccc1)OS(N)(=O)=O (stereo unspecified) | inactive | – |
| COc1cc2c(cc1OC)CN(C(=O)c1cc(S(=O)(=O)N3CCCCC3)ccc1Cl)CC2 | inactive | – |
| CCOC(=O)CNC(=O)CSc1nnc(-c2cccc(OC)c2)n1CC | inactive | – |
| CN(C)C(=O)c1ccc(NC(=O)c2ccccc2-c2ccccc2)cc1 | inactive | – |
| COc1ccc(CCn2c(-c3ccco3)nc3nc4ccccc4nc32)cc1OC | – | -7.43% [at 10 µM] |
| NS(=O)(=O)c1ccc2nc(NC(=O)CS(=O)(=O)c3ccc(F)cc3)sc2c1 | inactive | – |
| COc1ccc(-c2[nH]ncc2CN(C)Cc2c(C)n[nH]c2C)c(OC)c1 | inactive | – |
| COc1ccc(NC(=O)CSc2nc(SC)ns2)c(OC)c1 | inactive | – |
| CN(CCOc1ccccc1)Cc1nc2cc(Cl)ccc2c(=O)[nH]1 | 4.47 µM (active) | – |
| CSc1ccccc1NC(=O)Cc1ccc(Br)cc1 | inactive | – |
